# In all, about 10,000 compounds went through this assay and about 25 (0.2%) were called active. The full list was thinned out, with actives kept by preference. Values without a mark were called inactive.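 Rule for the calls: active = compound among top-ranked inhibitors of TNF-induced VCAM-1 adhesion protein staining, with the hit upheld by image or statistical review; inactive = the rest, including hits rejected on review.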
# Test: inhibitors of TNFa-induced VCAM-1 surface display, cell-based, plate reader, pooled HUVEC, TNFa stimulus (AID 454)
# Conditions: HUVEC TNFa-induced VCAM-1 surface immunofluorescence; active compounds read high,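 compound tested at 5 µM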
row,Structure (SMILES),inhibition
1,COc1cccc(-c2nc(CS(=O)(=O)CC(=O)N3CCN(c4ccccn4)CC3)c(C)o2)c1,inactive
2,O=C(c1ccco1)N1CCN(c2c(-c3ccccc3)c3cc(Cl)ccc3[nH]c2=O)CC1,86.3% (active)
3,CCNC(=O)C1CC(=O)N(Cc2ccc3c(c2)OCO3)C(=Nc2ccc(OCC)cc2)S1 (centres undefined),inactive
4,CCCn1c(NC(=O)C2COc3ccccc3O2)nc2ccccc21 (centres undefined),inactive
5,Cc1cc(-n2c(C)cc(C(=O)CSc3nnnn3-c3ccc(Cl)cc3)c2C)no1,inactive
6,CCOC(=O)c1[nH]c2ccc(C)cc2c1NC(=O)CN1CCCCC1,inactive
7,CCC1CCCCN1S(=O)(=O)c1ccc(C(=O)Nc2nnc(-c3ccccc3Cl)o2)cc1 (centres undefined),inactive
8,O=C(CN(Cc1ccc(F)cc1)C(=O)Cn1nnc2ccccc21)NCC1CCCO1 (centres undefined),inactive
9,CC1(C)Cc2c(sc3c2c(=N)n(Cc2ccco2)c(=O)n3Cc2ccccc2)CO1,inactive
10,CO[C@H]1C[C@@H]2CC[C@@H](C)[C@@](O)(O2)C(=O)C(=O)N2CCCC[C@H]2C(=O)O[C@H]([C@H](C)C[C@@H]2CC[C@@H](O)[C@H](OC)C2)CC(=O)[C@H](C)C=C(C)[C@@H](O)[C@@H](OC)C(=O)[C@H](C)C[C@H](C)C=CC=CC=C1C,88.8% (active)
11,CCN(CC(=O)Nc1ccc2c(c1)CCC2)Cc1nc2ccccc2c(=O)[nH]1,inactive
12,COC(=O)CC1SCCNC1=O (centres undefined),inactive
13,O=C(CN(c1ccc(F)cc1)S(=O)(=O)c1ccc2c(c1)OCCO2)Nc1cccnc1,inactive
14,CC(=O)NC(CCS(C)(=O)=O)C(=O)Nc1cccc2ccccc12 (centres undefined),inactive
15,CCC(=O)N[C@@H]1CC(C(C)(C)NC(=O)CC)CC=C1C (some centres undefined),inactive
16,N/C(Cn1nnc(-c2ccccc2)n1)=N\O,inactive
17,COc1cc(C2Nc3cccc4cccc(c34)N2)cc(OC)c1O,73.4% (active)
18,O=C(CN(c1ccc(F)cc1)S(=O)(=O)c1ccc2c(c1)OCCO2)Nc1ccc2c(c1)OCO2,inactive
19,CCOC(=O)CS(=O)(=O)c1nc(-c2ccccc2)cc(C(F)(F)F)n1,inactive
20,Cc1nnc(SC(=O)N2c3ccccc3Sc3ccccc32)s1,92.2% (active)
21,C#CCNc1c(C)c(C)nc2ncnn12,inactive
22,CC(=O)Nc1nc(C)c(-c2csc(Nc3ccc(O)cc3)n2)s1,inactive
23,CCOc1cccc(Oc2ccc(C(F)(F)F)cn2)c1,inactive
24,COc1ccc(CCNc2nc(N3CCOCC3)nc(N3CCOCC3)n2)cc1OC,inactive

row,Structure (SMILES),inhibition
1,CCOC(=O)c1[nH]c(C)c(C(=O)Nc2ccc(C)c(Cl)c2)c1C,inactive
2,COc1ccc(S(=O)(=O)N2CN(Cc3ccco3)c3nc4ccccc4nc32)cc1,inactive
3,C1=CC2CC1CC2CN1CCN(c2ccccc2)CC1 (centres undefined),inactive
4,Cc1ccc(S(=O)(=O)N2CCCC2C(=O)n2nc(C)cc2C)cc1 (centres undefined),inactive
5,COc1ccc(C2=Nn3c(nnc3-c3ccccc3)SC2)cc1OC,inactive
6,Nc1ncnc2nc(SCCN3CCCCC3)[nH]c12,inactive
7,CCCCc1oc2ccccc2c1C(=O)c1cc(I)c(OCCN(CC)CC)c(I)c1,85.9% (active)
8,CCCCn1nnnc1SCC(=O)N1CCN(C(=O)c2ccco2)CC1,inactive
9,S=C(NCC1CCCO1)n1nnc2ccccc21 (centres undefined),104% (active)
10,c1cc2c(cc1Nc1nc(-c3ccc4c(c3)OCO4)cs1)OCCO2,inactive
11,COc1cc(/C=C/C(=O)CC(=O)/C=C/c2ccc(O)c(OC)c2)ccc1O,85.5% (active)
12,Cc1ccc(-c2cc(C(F)F)nc(N3CCC(C)CC3)n2)cc1,inactive
13,COc1cccc(NC(=O)N2CCC(N3CCCCC3)CC2)c1,inactive
14,C/C(=C\c1cc(C(=O)O)c(C)o1)CO,inactive
15,CCOC(=O)c1ccc(N=c2sc(C(=O)OC)cc(=O)n2Cc2ccco2)cc1,95.5% (active)
16,Cc1nnc(SCCn2c(N3CC(C)CC(C)C3)nc3c2c(=O)n(C)c(=O)n3C)s1 (centres undefined),inactive
17,Cc1ccccc1-c1nc(CN2CCC(C(=O)NCc3cccnc3)CC2)c(C)o1,inactive
18,O=S1(=O)C=C(Sc2nc3ccccc3s2)c2ccccc21,110%
19,CCOc1cc2[nH]c(=S)n(CC3CCCO3)c(=O)c2cc1OCC (centres undefined),inactive
20,Nc1nc(N2CCCCC2)nc(N(c2ccccc2)c2ccccc2)n1,inactive
21,Cc1nc2sc3c(c2c(=O)o1)CCC3,inactive
22,COc1ccc(N(CC(=O)Nc2cc(C)ccc2C)S(=O)(=O)c2c(C)nn(C)c2C)cc1,inactive
23,COc1cc(C2N=C(c3ccccc3)NO2)cc(Br)c1O (centres undefined),inactive
24,CN1C(=O)C(CC(=O)N2CCN(C(c3ccccc3)c3ccccc3)CC2)N(C)C1=O (centres undefined),inactive

row,Structure (SMILES),inhibition
1,Cc1cnc(C(=O)Nc2ccc(N3CCOCC3)cc2)cn1,inactive
2,COc1ccc(OC)c(C2C(C(=O)Nc3cccnc3)=C(C)NC3=C2C(=O)CCC3)c1 (centres undefined),inactive
3,O=c1[nH]c2sc3c(c2c2nncn12)CCCC3,inactive
4,C[C@]12CC[C@H]3[C@@H](CCC4=CC(=O)CC[C@@]43C)[C@@H]1CC[C@@H]2C(=O)CO,inactive
5,COC(=O)C1=C(C)NC(=O)C1(NC(=O)c1cccnc1)C(F)(F)F (centres undefined),inactive
6,Clc1ccc(Cl)c(-c2nn3c(Cn4cnc5ccccc54)nnc3s2)c1,inactive
7,O=C(COc1ccccc1Cl)NCc1ccco1,inactive
8,COC(=O)c1cc(=O)n(Cc2ccc3c(c2)OCO3)c(=Nc2ccccc2)s1,96% (active)
9,CC1=CCC2C(=O)N(c3nc(C)cc(C)n3)C(=O)C2C1 (centres undefined),inactive
10,CC(=O)[C@H]1CC[C@H]2[C@@H]3CCC4=CC(=O)CC[C@]4(C)[C@H]3CC[C@]12C,96.7% (active)
11,CC(=O)OCC(=O)[C@H]1CC[C@H]2[C@@H]3CCC4=CC(=O)CC[C@]4(C)[C@H]3CC[C@]12C,inactive
12,CC(=O)N1CCN(c2ccc(N=Cc3c(O)n(Cc4ccccc4)c(=O)[nH]c3=O)cc2)CC1,inactive
13,COc1ccccc1NC(=O)CSc1nnc(-c2ccncc2)n1CC1CCCO1 (centres undefined),inactive
14,CCOC(=O)c1ccccc1NC1CC(=O)N(c2ccccc2C)C1=O (centres undefined),inactive
15,CCC(=O)N(Cc1ccco1)c1nc(-c2cc(OC)ccc2OC)cs1,inactive
16,Cc1cc(NC(=O)CSc2nnc(COc3cccc(C)c3C)n2Cc2ccco2)no1,inactive
17,CCc1ccc2[nH]c(=O)c(C(c3nnnn3CC3CCCO3)N3CCN4CCCC4C3)cc2c1 (centres undefined),inactive
18,COc1ccc(C2CC(c3ccc(Cl)cc3Cl)n3nc(N)nc3N2)cc1 (centres undefined),inactive
19,Cc1ccc(S(=O)(=O)N2CCCC2)cc1S(=O)(=O)N1CCCC1,inactive
20,Cc1ccc2nc(C3CCN(CC(=O)N4CCCCCC4)CC3)[nH]c2c1,inactive
21,CCOC(=O)C(C(C)=O)c1nc(C)nc2c1nnn2Cc1ccccc1Cl (centres undefined),inactive
22,CCCCC(=O)NCCNc1nc2c(c(=O)n(C)c(=O)n2C)n1Cc1ccccc1,inactive
23,O=C(Cn1cc2c(n1)CCCCC2)N1CCc2ccccc21,inactive
24,Cc1cc(C)n2nc[n+](C)c2n1,inactive

row,Structure (SMILES),inhibition
1,O=C(Nc1ccc2c(c1)OCCO2)C1CCCN1S(=O)(=O)c1cccc2cccnc12 (centres undefined),inactive
2,CCOc1ccccc1NC(=O)CCSc1nc2n[nH]c(C)c2c(=N)n1-c1ccccc1Cl,inactive
3,CCOC(=O)C1CCN(c2c(NC3CCCc4ccccc43)c(=O)c2=O)CC1 (centres undefined),inactive
4,CCCC(=O)Nc1cccc(NC(=O)CN2CCN(c3ccccc3OC)CC2)c1,inactive
5,COc1ccc(C(=O)Cn2nnc(-c3cccs3)n2)cc1,inactive
6,O=C(COC(=O)c1ccco1)NCc1cccs1,inactive
7,CS(=O)(=O)N1CCc2cc(C(=O)N3CCCCC3)ccc21,inactive
8,COc1ccc(C(=O)N2CCN(c3nc4cc(C)ccc4cc3C#N)CC2)c(OC)c1,inactive
9,O=C(Cn1cnc2ccccc2c1=O)NCCC(=O)N1CCN(c2ccccc2)CC1,inactive
10,CS(=O)(=O)N1CCCC(C(=O)NCc2ccccc2Cl)C1 (centres undefined),inactive
11,COC(=O)c1sc(NC(=O)COc2ccccc2OC)nc1C,inactive
12,CCc1oc2ccccc2c1C(=O)c1cc(Br)c(O)c(Br)c1,inactive
13,C/C(NC1CCCC1)=C(/C#N)C(N)=O,inactive
14,CCOc1cc(C2Nc3ccccc3C(=O)N2c2ccccc2OC)ccc1O (centres undefined),inactive
15,Oc1c(C(c2ccccc2)N2CCc3ccccc3C2)sc2ncnn12 (centres undefined),inactive
16,CSc1ccc(Cn2nnc(C(=O)NCc3ccccc3)c2N)cc1,inactive
17,CCN1CCN(Cc2ccc(NC(=O)Nc3ccc(SC)cc3)cc2)CC1,inactive
18,CCOc1ccc2[nH]c(=O)c(C(c3nnnn3CC3CCCO3)N3CCc4ccccc4C3)cc2c1 (centres undefined),inactive
19,CCOC(=O)N1CCN(S(=O)(=O)c2cc(Cl)ccc2Cl)CC1,inactive
20,CN(C)/C=C(\C#N)c1nc2ccccc2[nH]1,inactive
21,COC(=O)C1=C(C)N(c2ccc(C(=O)OC)cc2)C(=O)C1,inactive
22,Cn1c(=O)cc(OCCCC(=O)Nc2ccc3c(c2)OCCO3)c2ccccc21,inactive
23,CCC1CCCCN1S(=O)(=O)c1ccc(C(=O)Nc2nnc(-c3cccs3)o2)cc1 (centres undefined),inactive
24,CN(C)S(=O)(=O)c1ccc(Oc2ccc(S(=O)(=O)N(C)C)cc2)cc1,inactive

row,Structure (SMILES),inhibition
1,COc1ccccc1CC(=O)NCc1ccc2c(c1)OCO2,inactive
2,CCCCNC(=O)OC(C)CNC(=O)Oc1cccc(C)c1 (centres undefined),inactive
3,O=S(=O)(Cc1ccc(Cl)cc1)Nc1ccc2c(c1)OCO2,inactive
4,COCCn1c(COc2ccc(Cl)cc2)nnc1SCC(N)=O,inactive
5,OCCn1c(-c2ccc3c(c2)OCO3)csc1=Nc1ccccc1,inactive
6,CCc1nc(C)c(C#N)c2cc(OC)c(OC)cc12,inactive
7,CCN1CCN(C(c2ccc(F)cc2)c2nnnn2Cc2cccs2)CC1 (centres undefined),inactive
8,CCN(CC)CCOC(=O)c1c(C)oc2ccc(O)cc12,inactive
9,O=C(NCC1CCCO1)c1ccc(C(=O)NCC2CCCO2)cc1 (centres undefined),inactive
10,Cn1c(=O)cc(OCCCC(=O)N2CCCCC2)c2ccccc21,101% (active)
11,Cc1ccc(O)c(-c2cc(C(=O)Nc3ccc(S(=O)(=O)N4CC(C)OC(C)C4)cc3)[nH]n2)c1 (centres undefined),inactive
12,Cn1c(SCc2cccc3ccccc23)nnc1-c1ccco1,inactive
13,COc1cc(OC)c2c(c1)OC(c1ccc(OC)c(OC)c1)C(O)C2=O (centres undefined),inactive
14,CSc1ccccc1NC(=O)CN(c1ccccc1)S(=O)(=O)N(C)C,inactive
15,O=c1nc(N2CCCC2)nc(Nc2ccccc2)[nH]1,inactive
16,Cc1cc2oc(=O)cc(CN3CCCCC3)c2cc1C(C)C,inactive
17,COc1ccc(CNc2oc(-c3cccc4ccccc34)nc2C#N)cc1,inactive
18,CS(=O)(=O)c1ncc(Cl)c(C(=O)Nc2ccc(N3CCOCC3)cc2)n1,97.8% (active)
19,Cn1c(=O)c2c(nc(SCC(=O)NCc3ccc4c(c3)OCO4)n2Cc2ccccc2)n(C)c1=O,inactive
20,COc1ccc(CN2C(=O)[C@@H]3C(c4ccc(F)cc4)=NO[C@@H]3C2=O)cc1,inactive
21,CCOC(=O)c1cccc(NC2c3ccccc3C(=O)N2Cc2ccco2)c1 (centres undefined),inactive
22,O=C1c2ccccc2C(Nc2ccc(-c3nc4ccccc4[nH]3)cc2)N1Cc1ccco1 (centres undefined),inactive
23,CN(c1ccc(OCc2nnc(-c3ccccc3)o2)cc1)S(=O)(=O)c1ccccc1,inactive

# From PubChem BioAssay AID454 (Sanford-Burnham Center for Chemical Genomics, 2006)
